# CYP2C19 inh = blocks human cytochrome P450 2C19 | actives 21% (n = 96,000) | inhibition, % at 5 µM | AID 778 | CYP2C19 Supersomes, luciferin-H EGE luminescence, 30 min | P33261;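 active means CYP2C19 inhibition above a set limit at 5 µM in the primary screen, cut at about 50% in these data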;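 further: plate controls were negative control wells for no effect and 2.5 mM tranylcypromine positive control for full effect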
# CYP2C19 act = increases human CYP2C19 enzyme activity; P33261; recombinant CYP2C19, luciferin-H EGE luminescence; stronger effect = higher value; 0 = fully inhibited enzyme, 1 = untreated enzyme; activation factor at 5 µM; 96,000 tested, under 10 active;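 active means activation factor of at least 2 at 5 µM in the primary screen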;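 further: 0 = wells with 2.5 mM tranylcypromine and 1 = vehicle-only wells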
# CYP2C9 act = activators of human CYP2C9; actives 1.4% (n = 96,000); activation factor at 5 µM; P11712; recombinant CYP2C9, luciferin-H conversion, luminescence; stronger effect = higher value; factor 1 = untreated enzyme, 0 = blocked; AID 1024;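 active means activation factor of 2 or more for CYP2C9 at a 5 µM dose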;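 further: 0 = sulfaphenazole-blocked wells and 1 = vehicle-only wells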
# Target sequence (P11712 whole entry, looked up): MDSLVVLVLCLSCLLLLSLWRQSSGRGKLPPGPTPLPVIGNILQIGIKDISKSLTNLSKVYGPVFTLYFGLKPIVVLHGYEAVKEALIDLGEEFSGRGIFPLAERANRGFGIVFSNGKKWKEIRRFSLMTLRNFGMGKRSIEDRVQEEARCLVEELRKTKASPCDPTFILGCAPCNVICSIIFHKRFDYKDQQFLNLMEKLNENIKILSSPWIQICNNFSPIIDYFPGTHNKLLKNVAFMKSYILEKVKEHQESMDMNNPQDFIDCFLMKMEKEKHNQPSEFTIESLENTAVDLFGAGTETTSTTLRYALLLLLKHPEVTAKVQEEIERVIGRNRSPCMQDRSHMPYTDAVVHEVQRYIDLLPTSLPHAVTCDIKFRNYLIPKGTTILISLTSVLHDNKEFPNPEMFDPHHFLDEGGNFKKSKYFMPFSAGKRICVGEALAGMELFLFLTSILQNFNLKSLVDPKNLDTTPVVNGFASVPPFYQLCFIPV
# CYP2C9 inhib = human CYP2C9 inhibition | CYP2C9 Supersomes, luciferin-H conversion, luminescence | inhibition, % at 5 µM | actives 20% (n = 96,000) | AID 777;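 active means blocking of liver enzyme CYP2C9 beyond about 50% at 5 µM, limit read from the data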
# PostGolgi yeast = growth inhibition of a yeast mutant, post-Golgi transport screen; post-Golgi transport phenotypic cell assay; inhibition, % at 10 µM; actives 0.9% (n = 98,000); AID 739;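 further: yeast cells grown in 1536-well plates; yeast grown about 18 h at 30C before absorbance read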
# PostGolgi ctrl = yeast control strain growth, post-Golgi counter-screen. inhibition, % at 10 µM. AID 738. efflux-deficient yeast background strain, growth absorbance A615, 16 h. actives 5% (n = 98,000)
# * = called active by the depositor; x = no result shown. A selection: hits, their analogues and other compounds. The true share with any hit is near 32%. Unless noted, no stated cut-off is given here; in the data, active means inhibition above about 30%; inactive means the rest.
SMILES,CYP2C19 inh,CYP2C19 act,CYP2C9 act,CYP2C9 inhib,PostGolgi yeast,PostGolgi ctrl
Cc1ccc(CNC(=O)Nc2ccccc2)cc1,92*,0.1,0.7,32,2,1
CC(C)Cn1c(N)c(C(=O)NCCN2CCOCC2)c2nc3ccccc3nc21,14,0.9,0.8,18,8,7
CC(=O)N(CN1C(=O)c2ccc([N+](=O)[O-])cc2C1=O)c1ccc(F)cc1,20,0.8,1.2,-17,18,6
COCCn1c(SCC(=O)N(C(C)C)C(C)C)nnc1-c1cc2ccccc2cc1O,16,0.8,0.8,21,-6,-1
O=C(Cc1ccc(-c2ccccc2)cc1)NCCN1CCOCC1,72*,0.3,0.6,42,2,7
CCCCNc1c2c(nc3c(-c4ccccc4)c(C)nn13)CCC2,1,1,0.8,22,4,16
COc1ccc(-c2ccc(C#N)c(SCC(=O)OCc3ccccc3)n2)cc1OC,22,0.8,0.1,92*,0,20
CCOC(=O)C1=C(C)NC(=O)C1CC(=O)Nc1ccccc1 (stereo not given),x,x,x,x,-6,2
CC(CCc1ccccc1)NC(=O)c1ccncc1 (stereo not given),100*,0,0.1,94*,4,-2
COc1cccc(CNCc2ccccn2)c1OC,74*,0.3,0.8,20,9,0
Cc1c(C(N)=O)c(N)c(C(=O)c2ccccc2)n1-c1ccccc1,26,0.7,0.9,12,2,0
O=C(Cn1nc(Cc2cccnc2)c2ccccc2c1=O)N1CCN(c2ccccn2)CC1,42,0.6,0.1,87*,-13,21
O=C(NC(Cc1c[nH]c2ccccc12)C(=O)O)c1ccccc1 (stereo not given),7,0.9,0.7,34,8,-5
CCCc1nn(-c2cc(Cl)ccc2OC)c2c1C(=O)CCC2,59*,0.4,0.6,42,-1,4
O=C(NCc1ccc2c(c1)OCO2)c1ccc2snnc2c1,66*,0.3,0.4,65*,7,18
N#Cc1nc(COc2ccc(Br)cc2)oc1N1CCCCCC1,21,0.8,0.6,42,1,30
C/C(N)=C(/C#N)C(=O)CSc1nnnn1-c1ccc(C)cc1C,100*,0,0.7,31,14,8
COc1ccc(-c2cc(C3CCN(c4cc(Cl)nc(N)n4)CC3)[nH]n2)cc1,59*,0.4,0.8,24,-5,42*
CCCc1nnc(NC(=O)Cn2cnc3ccccc3c2=O)s1,-1,1,0.9,6,-9,8
COc1cccc(-c2nc(-c3ccccc3)no2)c1,2,1,1,-3,10,4
O=S(=O)(c1ccccc1C(F)(F)F)N1CCC(n2cnc3ccccc32)CC1,88*,0.1,0.3,71*,24,8
CCC(C)(C(=O)NC1CCCC1)N(C(=O)CC1NC(=O)NC1=O)c1ccc(C)cc1 (stereo not given),4,1,1.1,-7,-7,-3
Cc1cc(NCc2ccc3c(c2)OCO3)n2nc(C)nc2n1,x,x,x,x,-1,-7
CC1CN(C(=O)Nc2ccc3c(c2)OCO3)CC(C)O1 (stereo not given),19,0.8,1,-5,4,19
COC(=O)CSc1nnc(-c2cccc(NC(=O)c3ccc(C)cc3)c2)n1C,39,0.6,0.2,76*,3,11
SMILES,CYP2C19 inh,CYP2C19 act,CYP2C9 act,CYP2C9 inhib,PostGolgi yeast,PostGolgi ctrl
COc1ccc(N(CC(=O)NCCSCc2c(F)cccc2Cl)S(C)(=O)=O)cc1OC,-20,1.2,0.1,87*,2,-4
CCOC(=O)CN(C(=O)CSc1nnc(CNc2ccc(F)cc2)n1CC)c1ccc(F)cc1,15,0.8,1.1,-15,-5,14
COc1ccc(F)cc1CN1CCN(c2cc(C)nc3c4c(C)cc(C)nc4nn23)CC1,7,0.9,1,4,-10,-3
O=S(=O)(NCCOCCNS(=O)(=O)c1ccccc1)c1ccccc1,9,0.9,1.1,-5,-5,6
CCC1S/C(=C(\C#N)C(=O)NCc2ccco2)N(c2ccc(Br)cc2)C1=O (stereo not given),43,0.6,0.5,51*,-1,7
Cc1ccc(N2CN=C(c3ccccc3)NC2=S)cc1,99*,0,0.2,76*,-4,13
CCOC(=O)n1c(=O)n(Cc2ccc(Cl)c(Cl)c2)c2ccccc21,51*,0.5,0.5,53*,0,66*
CCOC(=O)c1cnn(-c2ccccc2)c1N,10,0.9,1,3,5,26
O=C(NCc1ccc2c(c1)OCO2)c1cccc(F)c1,99*,0,0.3,66*,5,7
O=C(C1CCN(C2CC(=O)N(c3ccc(Cl)cc3)C2=O)CC1)N1CCOCC1 (stereo not given),-8,1.1,1.2,-23,14,2
COC(=O)c1sccc1NC(=O)Cn1cnc2c1c(=O)n(C)c(=O)n2C,41,0.6,0.8,17,11,1
CSc1nsc(SCC(=O)N2CCN(c3ccccc3)CC2)n1,73*,0.3,0.2,76*,6,16
O=C(Nc1ccc(N2CCN(C(=O)c3ccc(Cl)cc3)CC2)cc1)c1ccc(Br)o1,32,0.7,0.4,57*,21,54*
CCCC(CCC)C(=O)Nc1ccncc1,91*,0.1,0.2,79*,5,8
Cc1ccc(-c2nn(-c3ccccc3)cc2C2SCC(=O)N2Cc2ccccc2)o1 (stereo not given),8,0.9,0.5,45,2,58*
O=C(CSc1nnc(-c2cccnc2)n1Cc1ccco1)c1ccc2ccccc2c1,24,0.8,0.5,48,1,-3
Cc1cccc(C)c1OCC(O)Cn1nnc2ccccc21 (stereo not given),59*,0.4,0.8,17,-13,9
CCCn1c2ccccc2c2cc(C(=O)O)ccc21,-5,1,0.7,30,1,10
CCOc1ccc(C(C)=O)cc1CSc1nnc(-c2ccoc2C)n1N,86*,0.1,0.3,74*,17,-10
COc1ccc(NC(=O)CSc2ncnc3c2cnn3CCc2ccccc2)cc1,x,x,x,x,0,-1
O=C(O)C1CC1C(=O)N1CCN(c2ccc(Cl)c(Cl)c2)CC1 (stereo not given),-2,1,1.1,-11,-1,8
Cc1cc(NC(=O)CSc2nnc(-c3ccoc3C)n2N)no1,7,0.9,0.9,7,0,-5
CCOC(=O)c1c(C)n(C)c2ccc(OCC(O)CN3CCN(C)CC3)cc12 (stereo not given),19,0.8,0.9,8,2,6
CCC1CCCCN1C(=O)C1CC(c2cc(Cl)c(OC)cc2OC)=NO1 (stereo not given),72*,0.3,1.9,-94,0,4
Cc1cc(C)c(S(=O)(=O)O)c(C)n1,10,0.9,0.9,7,14,5
CC1(C)Cc2c(c(-c3ccco3)[nH]c(=O)c2C#N)CO1,x,x,x,x,16,0
CC(=O)c1c(C)[nH]c(C(=O)CSc2nnc(-c3ccccc3)o2)c1C,57*,0.4,0.7,28,-18,9
COc1ccc(CCNC2CC(=O)N(CCc3ccc(OC)c(OC)c3)C2=O)cc1 (stereo not given),21,0.8,1,4,4,5
Fc1ccc(NCc2nnc(SCc3nnc(-c4ccccc4)o3)n2CC2CCCO2)cc1 (stereo not given),41,0.6,0.7,33,-10,8
COC(=O)c1ccccc1NC(=O)c1ccco1,15,0.9,1.2,-22,-9,8
